# Source: publication PMC7862700, “An all-to-all approach to the identification of sequence-specific readers for epigenetic DNA modifications on cytosine”
# Key:
# Experiment in all cases: DAPPL (digital affinity profiling via proximity ligation, sequencing); 10 mM Tris-HCl pH 7.5, 50 mM NaCl, 1 mM DTT, 4% glycerol, room temperature, 30 min; GST-TFs on glutathione beads, 16-mer random dsDNA library, 0.1% formaldehyde crosslink after washing; high values mean tight binding
# FEV = target: T1, FEV (Homo sapiens, UniProt Q99581 1-238); settings: protein: recombinant; tags: N-terminal GST; dsDNA, one strand shown
# T1 sequence: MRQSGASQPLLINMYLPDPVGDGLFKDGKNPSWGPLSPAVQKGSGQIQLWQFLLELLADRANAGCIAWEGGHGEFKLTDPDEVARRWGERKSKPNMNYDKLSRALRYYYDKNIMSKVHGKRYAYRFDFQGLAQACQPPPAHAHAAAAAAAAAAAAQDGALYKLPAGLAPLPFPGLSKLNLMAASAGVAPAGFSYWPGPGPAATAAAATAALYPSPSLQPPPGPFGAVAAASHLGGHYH
# Method in brief: (§1)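 The binding signal reported is, for every hexamer, its read frequency for a factor over its read frequency for the tag-only sample. Reads came from pools of yeast-expressed, GST-fused human transcription factors on glutathione beads, barcoded with DNA and mixed with that sample, which were incubated with 200 nmole of a random double-stranded 16-mer DNA library in Tris/NaCl/DTT/glycerol buffer at room temperature for 30 min. After washing, the pools were crosslinked with 0.1% formaldehyde, proximity-ligated with BsaI/T4 ligase for 1 h at 37 °C, PCR-amplified and sequenced on an Illumina NextSeq500.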
# ETV5 = ETV5 (Homo sapiens, UniProt P41161 1-510); settings: protein: recombinant; tags: N-terminal GST; dsDNA, one strand shown
# Method in brief: as §1
# HSF1 = HSF1 (Homo sapiens, UniProt Q00613 1-529); settings: protein: recombinant; tags: N-terminal GST; chain copies: 3; dsDNA, one strand shown
# Method in brief: as §1
# SPIC = target: T2, SPIC (Homo sapiens, UniProt Q8N5J4 1-248); settings: protein: recombinant; tags: N-terminal GST; dsDNA, one strand shown
# T2 sequence: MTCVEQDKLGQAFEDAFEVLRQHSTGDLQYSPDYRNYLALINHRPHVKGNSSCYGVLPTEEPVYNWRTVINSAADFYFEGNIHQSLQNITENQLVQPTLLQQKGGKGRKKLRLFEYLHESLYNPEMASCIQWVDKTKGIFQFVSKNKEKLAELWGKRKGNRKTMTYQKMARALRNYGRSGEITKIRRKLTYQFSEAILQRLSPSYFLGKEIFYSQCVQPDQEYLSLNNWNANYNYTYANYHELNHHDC
# Method in brief: as §1
# ELF4 = ELF4 (Homo sapiens, UniProt Q99607 1-663); settings: protein: recombinant; tags: N-terminal GST; dsDNA, one strand shown
# Method in brief: as §1
# ELK4 = target: T3, ELK4 (Homo sapiens, UniProt P28324-2 1-405); settings: protein: recombinant; tags: N-terminal GST; dsDNA, one strand shown
# T3 sequence: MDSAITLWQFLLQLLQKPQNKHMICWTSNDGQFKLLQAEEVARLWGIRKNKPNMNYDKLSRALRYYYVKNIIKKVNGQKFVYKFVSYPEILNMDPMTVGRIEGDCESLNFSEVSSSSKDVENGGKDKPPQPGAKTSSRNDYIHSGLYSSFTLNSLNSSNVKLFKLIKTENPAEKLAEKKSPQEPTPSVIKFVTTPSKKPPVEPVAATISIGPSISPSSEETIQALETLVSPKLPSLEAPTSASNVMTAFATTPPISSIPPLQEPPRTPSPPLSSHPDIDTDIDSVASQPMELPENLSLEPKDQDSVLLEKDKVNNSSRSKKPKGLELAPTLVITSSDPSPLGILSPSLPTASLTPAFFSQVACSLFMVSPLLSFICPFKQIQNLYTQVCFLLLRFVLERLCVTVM
# Method in brief: as §1
# ETV2 = target: T4, ETV2 (Homo sapiens, UniProt O00321 1-342); settings: protein: recombinant; tags: N-terminal GST; dsDNA, one strand shown
# T4 sequence: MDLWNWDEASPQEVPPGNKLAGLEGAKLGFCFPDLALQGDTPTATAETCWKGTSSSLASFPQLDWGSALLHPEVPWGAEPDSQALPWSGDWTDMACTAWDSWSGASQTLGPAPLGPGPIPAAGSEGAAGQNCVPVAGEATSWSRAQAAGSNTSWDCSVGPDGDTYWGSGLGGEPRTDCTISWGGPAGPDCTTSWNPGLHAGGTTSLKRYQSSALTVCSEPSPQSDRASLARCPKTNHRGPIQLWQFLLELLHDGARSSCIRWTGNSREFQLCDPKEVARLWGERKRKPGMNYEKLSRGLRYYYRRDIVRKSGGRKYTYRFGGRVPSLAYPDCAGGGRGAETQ
# Method in brief: as §1
# ELF3 = target: T5, ELF3 (Homo sapiens, UniProt P78545 1-371); settings: protein: recombinant; tags: N-terminal GST; dsDNA, one strand shown
# T5 sequence: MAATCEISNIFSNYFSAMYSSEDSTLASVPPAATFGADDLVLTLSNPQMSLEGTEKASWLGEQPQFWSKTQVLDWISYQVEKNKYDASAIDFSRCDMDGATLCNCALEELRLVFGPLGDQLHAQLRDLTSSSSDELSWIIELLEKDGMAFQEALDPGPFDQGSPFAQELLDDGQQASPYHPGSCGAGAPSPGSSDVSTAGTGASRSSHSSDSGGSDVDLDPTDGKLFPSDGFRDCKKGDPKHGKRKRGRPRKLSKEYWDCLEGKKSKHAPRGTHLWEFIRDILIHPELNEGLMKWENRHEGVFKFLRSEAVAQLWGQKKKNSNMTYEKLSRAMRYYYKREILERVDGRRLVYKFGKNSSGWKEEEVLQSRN
# Method in brief: as §1
# CRX = CRX (Homo sapiens, UniProt O43186 1-299); settings: protein: recombinant; tags: N-terminal GST; dsDNA, one strand shown
# Method in brief: as §1
# ETV1 = ETV1 (Homo sapiens, UniProt P50549 1-477); settings: protein: recombinant; tags: N-terminal GST; dsDNA, one strand shown
# Method in brief: as §1
# ERF = target: T6, ERF (Homo sapiens, UniProt P50548 1-548); settings: protein: recombinant; tags: N-terminal GST; dsDNA, one strand shown
# T6 sequence: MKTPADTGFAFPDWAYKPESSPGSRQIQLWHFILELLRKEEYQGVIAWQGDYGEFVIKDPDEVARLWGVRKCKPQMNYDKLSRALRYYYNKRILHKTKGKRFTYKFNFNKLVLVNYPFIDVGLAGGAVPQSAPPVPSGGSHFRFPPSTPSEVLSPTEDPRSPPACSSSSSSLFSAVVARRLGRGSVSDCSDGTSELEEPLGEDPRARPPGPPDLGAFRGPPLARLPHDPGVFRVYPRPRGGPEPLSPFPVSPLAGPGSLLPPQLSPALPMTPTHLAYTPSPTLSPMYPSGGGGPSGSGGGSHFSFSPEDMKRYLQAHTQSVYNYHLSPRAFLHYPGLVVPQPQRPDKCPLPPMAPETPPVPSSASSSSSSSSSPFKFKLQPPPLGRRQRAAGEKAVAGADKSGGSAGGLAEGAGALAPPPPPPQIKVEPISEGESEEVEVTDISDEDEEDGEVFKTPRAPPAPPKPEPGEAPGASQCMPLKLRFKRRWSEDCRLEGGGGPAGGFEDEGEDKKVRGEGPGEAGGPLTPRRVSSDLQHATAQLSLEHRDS
# Method in brief: as §1
# ETV3L = target: T7, ETV3L (Homo sapiens, UniProt Q6ZN32 1-361); settings: protein: recombinant; tags: N-terminal GST; dsDNA, one strand shown
# T7 sequence: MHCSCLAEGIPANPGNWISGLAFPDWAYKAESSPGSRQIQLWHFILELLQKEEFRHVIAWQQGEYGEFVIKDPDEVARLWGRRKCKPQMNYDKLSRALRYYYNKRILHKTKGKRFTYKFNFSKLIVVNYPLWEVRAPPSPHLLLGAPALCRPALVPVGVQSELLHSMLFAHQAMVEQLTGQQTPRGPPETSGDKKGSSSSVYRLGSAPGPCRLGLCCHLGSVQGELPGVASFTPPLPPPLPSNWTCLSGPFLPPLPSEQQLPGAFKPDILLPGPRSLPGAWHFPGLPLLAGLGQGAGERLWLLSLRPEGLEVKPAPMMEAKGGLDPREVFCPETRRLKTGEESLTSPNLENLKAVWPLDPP
# Method in brief: as §1
# ETS2 = target: T8, ETS2 (Homo sapiens, UniProt P15036 1-469); settings: protein: recombinant; tags: N-terminal GST; dsDNA, one strand shown
# T8 sequence: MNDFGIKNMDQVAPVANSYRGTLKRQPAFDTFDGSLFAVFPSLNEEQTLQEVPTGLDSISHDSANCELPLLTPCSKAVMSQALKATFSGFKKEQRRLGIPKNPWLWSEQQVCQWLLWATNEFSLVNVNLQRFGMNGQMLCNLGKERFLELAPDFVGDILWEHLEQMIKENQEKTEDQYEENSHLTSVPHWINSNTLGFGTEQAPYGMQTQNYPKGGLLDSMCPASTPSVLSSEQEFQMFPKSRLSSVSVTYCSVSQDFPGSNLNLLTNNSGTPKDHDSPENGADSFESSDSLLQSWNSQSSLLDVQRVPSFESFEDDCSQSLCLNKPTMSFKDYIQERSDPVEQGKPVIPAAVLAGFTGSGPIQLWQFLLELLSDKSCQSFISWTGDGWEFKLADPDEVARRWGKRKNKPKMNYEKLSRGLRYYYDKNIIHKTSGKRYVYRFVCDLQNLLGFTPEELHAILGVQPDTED
# Method in brief: as §1
# SPDEF = target: T9, SPDEF (Homo sapiens, UniProt O95238 1-335); settings: protein: recombinant; tags: N-terminal GST; dsDNA, one strand shown
# T9 sequence: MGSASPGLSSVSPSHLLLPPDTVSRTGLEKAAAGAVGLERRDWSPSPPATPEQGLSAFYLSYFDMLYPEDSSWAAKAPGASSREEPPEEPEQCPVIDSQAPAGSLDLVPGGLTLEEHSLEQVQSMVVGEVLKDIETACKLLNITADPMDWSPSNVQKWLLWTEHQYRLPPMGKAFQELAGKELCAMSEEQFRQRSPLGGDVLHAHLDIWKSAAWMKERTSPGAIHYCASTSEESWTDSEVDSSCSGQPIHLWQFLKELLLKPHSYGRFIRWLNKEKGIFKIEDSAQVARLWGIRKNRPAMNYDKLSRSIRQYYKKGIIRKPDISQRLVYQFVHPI
# Method in brief: as §1
# ETV7 = target: T10, ETV7 (Homo sapiens, UniProt Q9Y603 1-341); settings: protein: recombinant; tags: N-terminal GST; dsDNA, one strand shown
# T10 sequence: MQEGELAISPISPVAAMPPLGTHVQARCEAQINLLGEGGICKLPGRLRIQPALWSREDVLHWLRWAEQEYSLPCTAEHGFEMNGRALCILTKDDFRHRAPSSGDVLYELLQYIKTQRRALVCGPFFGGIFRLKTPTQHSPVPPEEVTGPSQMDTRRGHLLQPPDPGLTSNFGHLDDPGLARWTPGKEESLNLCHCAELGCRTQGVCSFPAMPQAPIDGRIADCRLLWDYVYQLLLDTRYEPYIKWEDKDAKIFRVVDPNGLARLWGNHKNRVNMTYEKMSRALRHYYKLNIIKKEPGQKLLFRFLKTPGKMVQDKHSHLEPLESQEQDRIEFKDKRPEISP
# Method in brief: as §1
# ELF5 = target: T11, ELF5 (Homo sapiens, UniProt Q9UKW6-2 1-255); settings: protein: recombinant; tags: N-terminal GST; dsDNA, one strand shown
# T11 sequence: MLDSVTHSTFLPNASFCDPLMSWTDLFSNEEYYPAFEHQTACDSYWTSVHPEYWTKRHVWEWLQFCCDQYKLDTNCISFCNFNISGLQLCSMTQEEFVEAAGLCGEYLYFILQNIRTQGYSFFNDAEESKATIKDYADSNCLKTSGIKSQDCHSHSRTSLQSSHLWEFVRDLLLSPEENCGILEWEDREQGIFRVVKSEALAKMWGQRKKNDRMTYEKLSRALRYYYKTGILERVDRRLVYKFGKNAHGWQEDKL
# Method in brief: as §1
# ETV3 = target: T12, ETV3 (Homo sapiens, UniProt P41162-2 1-143); settings: protein: recombinant; tags: N-terminal GST; dsDNA, one strand shown
# T12 sequence: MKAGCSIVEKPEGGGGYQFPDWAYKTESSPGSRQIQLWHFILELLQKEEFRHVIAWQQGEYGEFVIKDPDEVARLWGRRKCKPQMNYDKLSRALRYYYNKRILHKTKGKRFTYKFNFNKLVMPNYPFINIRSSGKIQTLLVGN
# Method in brief: as §1
# ETV6 = ETV6 (Homo sapiens, UniProt P41212 1-452); settings: protein: recombinant; tags: N-terminal GST; dsDNA, one strand shown
# Method in brief: as §1
# Chain of ETV1 (P50549 whole entry): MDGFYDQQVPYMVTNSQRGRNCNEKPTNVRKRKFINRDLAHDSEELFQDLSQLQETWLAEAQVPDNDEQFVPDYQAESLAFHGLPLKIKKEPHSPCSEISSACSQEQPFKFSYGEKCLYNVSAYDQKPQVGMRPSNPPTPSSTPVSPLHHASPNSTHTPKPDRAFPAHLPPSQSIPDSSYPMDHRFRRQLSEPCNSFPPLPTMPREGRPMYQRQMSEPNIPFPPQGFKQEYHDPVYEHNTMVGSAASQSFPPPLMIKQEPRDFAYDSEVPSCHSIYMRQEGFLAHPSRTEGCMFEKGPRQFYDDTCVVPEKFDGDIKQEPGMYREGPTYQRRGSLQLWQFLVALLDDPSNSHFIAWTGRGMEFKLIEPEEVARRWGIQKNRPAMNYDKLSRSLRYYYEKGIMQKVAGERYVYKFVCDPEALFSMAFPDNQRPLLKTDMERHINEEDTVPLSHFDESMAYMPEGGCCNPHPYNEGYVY
# Chain of ETV6 (P41212 whole entry): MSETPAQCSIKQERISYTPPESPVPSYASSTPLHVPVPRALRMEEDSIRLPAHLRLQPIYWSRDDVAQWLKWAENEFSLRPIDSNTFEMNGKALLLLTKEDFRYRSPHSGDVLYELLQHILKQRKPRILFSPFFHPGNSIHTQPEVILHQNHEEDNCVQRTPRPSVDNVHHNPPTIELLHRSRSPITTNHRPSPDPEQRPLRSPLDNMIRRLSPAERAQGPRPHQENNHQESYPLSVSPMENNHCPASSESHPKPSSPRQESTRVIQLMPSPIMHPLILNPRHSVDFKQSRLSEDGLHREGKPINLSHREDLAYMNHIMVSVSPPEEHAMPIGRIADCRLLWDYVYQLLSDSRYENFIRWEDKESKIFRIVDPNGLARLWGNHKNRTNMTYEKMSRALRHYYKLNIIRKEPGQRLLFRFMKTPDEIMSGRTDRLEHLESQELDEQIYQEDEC
# Chain of CRX (O43186 whole entry): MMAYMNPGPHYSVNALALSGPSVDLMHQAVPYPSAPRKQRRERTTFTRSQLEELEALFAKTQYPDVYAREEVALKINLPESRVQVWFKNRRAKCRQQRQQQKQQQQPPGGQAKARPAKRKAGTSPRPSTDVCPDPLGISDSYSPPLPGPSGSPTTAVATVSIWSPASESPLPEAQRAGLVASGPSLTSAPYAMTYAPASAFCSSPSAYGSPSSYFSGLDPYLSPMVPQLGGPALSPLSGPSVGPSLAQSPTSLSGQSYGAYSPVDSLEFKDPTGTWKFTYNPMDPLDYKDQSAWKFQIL
# Chain of ETV5 (P41161 whole entry): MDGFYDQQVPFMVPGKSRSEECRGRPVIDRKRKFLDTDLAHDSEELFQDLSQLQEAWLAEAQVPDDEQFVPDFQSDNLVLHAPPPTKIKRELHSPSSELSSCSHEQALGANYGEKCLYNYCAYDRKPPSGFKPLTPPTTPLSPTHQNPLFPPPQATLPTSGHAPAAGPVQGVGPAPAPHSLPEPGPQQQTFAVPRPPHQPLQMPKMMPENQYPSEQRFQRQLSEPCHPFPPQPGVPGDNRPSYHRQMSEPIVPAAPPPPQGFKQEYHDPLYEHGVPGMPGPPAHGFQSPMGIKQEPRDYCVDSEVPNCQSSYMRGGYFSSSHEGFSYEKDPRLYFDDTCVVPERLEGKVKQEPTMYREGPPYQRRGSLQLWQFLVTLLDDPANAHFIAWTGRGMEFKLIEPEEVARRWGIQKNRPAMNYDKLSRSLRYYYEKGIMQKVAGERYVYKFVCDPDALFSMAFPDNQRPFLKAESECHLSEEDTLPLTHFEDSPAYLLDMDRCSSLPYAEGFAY
# Chain of ELF4 (Q99607 whole entry): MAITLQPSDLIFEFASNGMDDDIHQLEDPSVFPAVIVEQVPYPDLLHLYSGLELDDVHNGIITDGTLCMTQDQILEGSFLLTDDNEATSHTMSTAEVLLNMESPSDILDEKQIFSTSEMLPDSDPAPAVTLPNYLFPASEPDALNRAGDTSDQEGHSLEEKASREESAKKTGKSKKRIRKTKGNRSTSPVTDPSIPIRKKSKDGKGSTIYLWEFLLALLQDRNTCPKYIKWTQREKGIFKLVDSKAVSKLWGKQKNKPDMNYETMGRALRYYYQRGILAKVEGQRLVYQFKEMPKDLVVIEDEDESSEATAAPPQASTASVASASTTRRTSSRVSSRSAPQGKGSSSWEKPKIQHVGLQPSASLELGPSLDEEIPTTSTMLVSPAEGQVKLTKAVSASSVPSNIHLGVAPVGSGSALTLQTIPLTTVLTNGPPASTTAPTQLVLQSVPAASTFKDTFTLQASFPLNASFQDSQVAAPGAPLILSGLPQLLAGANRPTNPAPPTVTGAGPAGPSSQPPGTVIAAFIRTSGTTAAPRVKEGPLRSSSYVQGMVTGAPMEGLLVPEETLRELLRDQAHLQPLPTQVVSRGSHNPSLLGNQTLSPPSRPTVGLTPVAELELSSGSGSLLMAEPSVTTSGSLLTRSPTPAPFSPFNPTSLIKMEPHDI
# Chain of HSF1 (Q00613 whole entry): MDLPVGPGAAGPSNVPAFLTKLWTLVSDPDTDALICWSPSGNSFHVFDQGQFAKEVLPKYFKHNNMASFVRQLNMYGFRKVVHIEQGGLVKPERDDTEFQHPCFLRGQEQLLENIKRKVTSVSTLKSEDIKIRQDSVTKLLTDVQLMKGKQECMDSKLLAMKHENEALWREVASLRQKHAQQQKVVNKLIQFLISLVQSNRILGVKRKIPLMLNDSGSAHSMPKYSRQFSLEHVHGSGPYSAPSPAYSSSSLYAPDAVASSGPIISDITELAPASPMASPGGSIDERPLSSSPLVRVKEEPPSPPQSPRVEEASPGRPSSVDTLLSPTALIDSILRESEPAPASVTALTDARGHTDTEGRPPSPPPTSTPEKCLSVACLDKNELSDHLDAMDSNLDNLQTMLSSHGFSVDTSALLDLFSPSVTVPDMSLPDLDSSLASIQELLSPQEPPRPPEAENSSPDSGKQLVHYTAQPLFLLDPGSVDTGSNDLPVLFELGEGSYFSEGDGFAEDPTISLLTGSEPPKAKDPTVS
sequence,measurement,setting,value
TGTATT,binding signal,FEV,"1.34 fold enrichment (6-mer frequency, TF over GST control)"
same,binding signal,ETV5,"1.33 fold enrichment (6-mer frequency, TF over GST control)"
same,binding signal,HSF1,"1.3 fold enrichment (6-mer frequency, TF over GST control)"
same,binding signal,SPIC,"1.4 fold enrichment (6-mer frequency, TF over GST control)"
same,binding signal,ELF4,"1.36 fold enrichment (6-mer frequency, TF over GST control)"
same,binding signal,ELK4,"1.33 fold enrichment (6-mer frequency, TF over GST control)"
same,binding signal,ETV2,"1.32 fold enrichment (6-mer frequency, TF over GST control)"
same,binding signal,ELF3,"1.24 fold enrichment (6-mer frequency, TF over GST control)"
same,binding signal,CRX,"1.56 fold enrichment (6-mer frequency, TF over GST control)"
same,binding signal,ETV1,"1.4 fold enrichment (6-mer frequency, TF over GST control)"
same,binding signal,ERF,"1.36 fold enrichment (6-mer frequency, TF over GST control)"
same,binding signal,ETV3L,"1.4 fold enrichment (6-mer frequency, TF over GST control)"
same,binding signal,ETS2,"1.4 fold enrichment (6-mer frequency, TF over GST control)"
same,binding signal,SPDEF,"1.42 fold enrichment (6-mer frequency, TF over GST control)"
same,binding signal,ETV7,"1.4 fold enrichment (6-mer frequency, TF over GST control)"
same,binding signal,ELF5,"1.26 fold enrichment (6-mer frequency, TF over GST control)"
same,binding signal,ETV3,"1.41 fold enrichment (6-mer frequency, TF over GST control)"
same,binding signal,ETV6,"1.41 fold enrichment (6-mer frequency, TF over GST control)"
